Experimental data from PubChem BioAssay AID493169 (National Center for Advancing Translational Sciences (NCATS), 2011).
Results filed as inconclusive are left out. The source made the active and inactive calls. Calls come from the whole dose curve; as a rule, active = well fitted inhibition curve with a large enough effect; inconclusive = small, poorly fitted or top-dose-only effect; inactive = flat fitted curve, though single readings scatter.

Experiment: CHOP2 Reporter Counterscreen Assay for Inhibitors of Ubiquitin-specific Protease USP2a;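 note: activated enterokinase alone at 50 pM in a cell-free format rather than USP2a or CHOP2; nearly all actives have a fitted effect of over 55% in size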
Details: purified enterokinase, fluorogenic substrate, 485/531 nm; series mostly up to 38.3 µM; activity change, negative = inhibition: at the top concentration
Procedure, shortened: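 Cell-free counterscreen with pre-activated enterokinase alone (50 pM final) in 20mM Tris-HCl pH 8.0, 2mM CaCl2, 2mM beta-mercaptoethanol, 0.05% CHAPS; compound preincubation 30 min RT, reporter substrate 25nM final, fluorescence read after 10 min (Ex 485/Em 531).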
% is set by controls: 0 for no effect and ±100 for the full control effect; potency is the fitted concentration of half-maximal effect.

| SMILES | activity change, negative = inhibition | Potency |
| --- | --- | --- |
| O=C(CSc1nc2ccccc2[nH]1)Nc1ccc2c(c1)OCCO2 | -0.689% (inactive) |  |
| COC(=O)c1ccccc1NC(=O)CSc1nc(O)cc(=O)n1C1CCCC1 | -3.97% (inactive) |  |
| COc1cccc(-c2csc3nnc(SCC(=O)NCc4cccs4)n23)c1 | -1.81% (inactive) |  |
| C=C(CCC(=O)c1ccccc1)C(=O)c1ccccc1 | 1.79% (inactive) |  |
| CC1Cc2ccccc2N1C(=O)Cn1c(=O)oc2cc(S(=O)(=O)NC3CCCC3)ccc21 (stereo not given) | -0.985% (inactive) |  |
| O=C(Nc1nc(-c2ccco2)c(-c2ccco2)s1)c1ccc(F)cc1F |  | 10 µM (active) |
| CCOC(=O)C1CCCN(CC(=O)Nc2c(C(=O)OC)[nH]c3ccc(C)cc23)C1 (stereo not given) | -2.91% (inactive) |  |
| COc1cc(C(c2c(C)[nH][nH]c2=O)c2c(C)[nH][nH]c2=O)ccc1OCc1ccc([N+](=O)[O-])cc1 | -5.71% (inactive) |  |
| CCOc1ccc2[nH]c(=O)c(CN(Cc3nnnn3Cc3ccco3)C3CCCCC3)cc2c1 | -8.56% (inactive) |  |
| Cc1cc(C)c2c(N=CN(C)C)c(C(=O)N3CCN(c4ncccn4)CC3)sc2n1 | 3.03% (inactive) |  |
| C=CC[C@H](CC(=O)N[C@H](CO)Cc1ccccc1)C(=O)N[C@@H](COC(=O)[C@@H](CC=C)CC(=O)OC(C)(C)C)Cc1c[nH]c2ccccc12 | 0.391% (inactive) |  |
| Cc1ccc(C(=O)N/C(=C/c2cccs2)C(=O)NCc2ccco2)cc1 | 2.96% (inactive) |  |
| O=C1CC(c2ccc(Cl)cc2)SC(N(c2ccccc2)c2ccccc2)=N1 (stereo not given) | 1.87% (inactive) |  |
| CCCCCCCCCCCCCCCC[N+](C)(C)CCN(Cc1ccc(OC)cc1)c1ncccn1 |  | 10 µM (active) |
| FC(F)(F)C1=Nc2cccc3cccc(c23)N1 | 2.43% (inactive) |  |
| CC(C)c1ccc(NC(=O)C(c2ccc3c(c2)OCO3)N2CCCCC2)cc1 (stereo not given) | 0.102% (inactive) |  |
| O=C(CC(C(=O)O)C1CCCO1)NCCc1ccc2c(c1)OCO2 (stereo not given) | -1.81% (inactive) |  |
| COc1ccc(-c2csc(N3CCN(C(=O)c4ccco4)CC3)n2)cc1 | 4.54% (inactive) |  |
| C#CCOCCOCCOCCNc1nc(N2CCN(C(=O)CCCCCCCCCCNC(=O)[C@H]([C@@H](C)CC)n3cc(CCCCCN)nn3)CC2)nc(N2CCN(C(=O)CCCCCCCCCCNC(=O)[C@H]([C@@H](C)CC)n3cc(CCCCN=C(N)N)nn3)CC2)n1 |  | 2.24 µM (active) |
| Cc1ccc(C(=O)NCCNS(=O)(=O)c2ccccc2)cc1 | 2.62% (inactive) |  |

| SMILES | activity change, negative = inhibition | Potency |
| --- | --- | --- |
| CC[C@]12c3[nH]c4cc(-c5ccco5)ccc4c3CCN1C(=O)[C@@H](CC(=O)NC/C=C(\C)CCC=C(C)C)C[C@@H]2C(=O)N1CCN(C(=O)C2CC2)CC1 | 3.79% (inactive) |  |
| O=C(CSc1ncn[nH]1)Nc1ccc(Br)cc1F | 3.28% (inactive) |  |
| O=C1NC[C@@H](c2ccccc2)OC(=O)[C@@H](Cc2ccc(F)cc2)CC/C=C/C[C@@H]1CC(=O)N(CCO)Cc1ccccc1 | -2.43% (inactive) |  |
| Cc1cc(NC(=O)COC(=O)CCCOc2ccc(Cl)cc2C)no1 | 3.35% (inactive) |  |
| N#CC(c1ccccc1)c1ccc(C(=O)c2ccc(F)cc2)cc1 (stereo not given) | -2.54% (inactive) |  |
| CCCCc1ccc(/C=C2/C(=O)ON=C2c2ccccc2)s1 | -1.37% (inactive) |  |
| Clc1ccccc1-c1nnc2sc(-c3cccs3)nn12 | -19.6% (inactive) |  |
| CC(=O)c1cccc(NC(=O)C(C)OC(=O)c2cc(=O)[nH]c3ccccc23)c1 (stereo not given) |  | 1 µM (active) |
| COc1cc(C)ccc1OCCOc1cc(C)ccc1Cl | 0.822% (inactive) |  |
| COCCN1Cc2cccc(C(=O)N3CCN(c4cc(C)ccc4C)CC3)c2C1=O | -2.08% (inactive) |  |
| CCOC(=O)C(C)Sc1nnc(Cn2c(=O)sc3ccccc32)n1-c1ccccc1 (stereo not given) | -1.3% (inactive) |  |
| CCCc1nc(SCC(N)=O)[nH]c(=O)c1CC | 0.215% (inactive) |  |
| COc1ccc(C(=O)Nc2ccc(N3CCCC3)cc2)cc1OC | 0.701% (inactive) |  |
| Nc1ccc2nc(-c3ccc(N)c(Cl)c3)[nH]c2c1 | -5.04% (inactive) |  |
| Nc1c(C(=O)Nc2ccc3c(c2)OCCO3)nnn1CCc1ccccc1 | -1.84% (inactive) |  |
| COc1ccc(NC(=O)CSc2ncccc2C(=O)OC(C)C)cc1OC | 1.72% (inactive) |  |
| O=C1CS/C(=C/C(=O)c2ccccc2)N1 | 0.0345% (inactive) |  |
| CSc1cccc(NC(=O)c2ccccc2N(C)S(C)(=O)=O)c1 | 3.92% (inactive) |  |
| O=C(Cc1cccs1)Nc1ccc(S(=O)(=O)N2CCCCC2)cc1 |  | 7.94 µM (active) |
| CCn1nnnc1SCC(=O)Nc1cccc(C)n1 | 6.12% (inactive) |  |
